Results taken from the supplement of paper PMC11732987, “Enantioselective OTUD7B fragment discovery through chemoproteomics screening and high-throughput optimisation” (Communications Chemistry, 2025).

Experiments:
Test in all cases: log2 ratio of Biotin-Ahx-Ub-VS probe labelling (fragment/DMSO); higher = less target engagement (more negative = stronger competition), active = hit call of the paper (q ≤ 0.05, log2 ratio ≤ -1)
Details in all cases: compound concentration: 200 uM; treatment time: 3 h
USP42 = molecular target: T1, USP42 (UniProt Q9H9J4)
T1 sequence (whole entry): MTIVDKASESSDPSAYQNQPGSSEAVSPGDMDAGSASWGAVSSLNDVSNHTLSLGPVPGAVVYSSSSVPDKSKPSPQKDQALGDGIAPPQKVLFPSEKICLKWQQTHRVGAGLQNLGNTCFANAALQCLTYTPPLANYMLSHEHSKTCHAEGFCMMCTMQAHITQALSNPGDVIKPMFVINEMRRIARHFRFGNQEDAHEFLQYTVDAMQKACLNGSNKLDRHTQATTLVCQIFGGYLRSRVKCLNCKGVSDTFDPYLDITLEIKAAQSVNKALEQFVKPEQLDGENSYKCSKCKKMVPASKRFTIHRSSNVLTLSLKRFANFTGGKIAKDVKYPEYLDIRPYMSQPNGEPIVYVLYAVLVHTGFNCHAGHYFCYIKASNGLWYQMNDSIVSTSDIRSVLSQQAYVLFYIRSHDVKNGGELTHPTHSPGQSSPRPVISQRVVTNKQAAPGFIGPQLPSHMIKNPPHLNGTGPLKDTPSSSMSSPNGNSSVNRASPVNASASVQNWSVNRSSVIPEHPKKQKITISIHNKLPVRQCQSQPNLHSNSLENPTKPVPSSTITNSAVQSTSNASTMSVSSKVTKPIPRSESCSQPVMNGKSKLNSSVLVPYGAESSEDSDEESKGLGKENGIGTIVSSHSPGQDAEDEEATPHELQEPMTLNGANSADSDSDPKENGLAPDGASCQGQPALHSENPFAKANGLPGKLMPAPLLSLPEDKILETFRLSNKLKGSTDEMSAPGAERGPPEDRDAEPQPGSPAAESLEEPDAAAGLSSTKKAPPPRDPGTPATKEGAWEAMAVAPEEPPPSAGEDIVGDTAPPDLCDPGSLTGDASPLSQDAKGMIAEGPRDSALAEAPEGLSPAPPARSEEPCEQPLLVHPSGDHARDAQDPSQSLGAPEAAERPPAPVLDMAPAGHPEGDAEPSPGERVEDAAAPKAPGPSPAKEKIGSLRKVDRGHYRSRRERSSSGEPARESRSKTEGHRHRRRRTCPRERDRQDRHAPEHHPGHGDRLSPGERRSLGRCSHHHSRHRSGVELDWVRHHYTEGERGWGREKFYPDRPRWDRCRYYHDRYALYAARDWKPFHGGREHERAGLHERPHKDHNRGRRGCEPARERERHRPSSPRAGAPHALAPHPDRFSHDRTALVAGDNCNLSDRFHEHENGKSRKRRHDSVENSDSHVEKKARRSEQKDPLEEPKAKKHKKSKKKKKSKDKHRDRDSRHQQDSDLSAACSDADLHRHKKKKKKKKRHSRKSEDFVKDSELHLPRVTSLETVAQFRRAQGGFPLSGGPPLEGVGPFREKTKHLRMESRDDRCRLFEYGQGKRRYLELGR
Method in brief: (§1)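 HEK293T lysate (495 µg per sample, in Tris/CHAPS/IGEPAL buffer with protease inhibitors) was treated in triplicate with fragment at 200 µM or with DMSO for 3 h. It was then treated with Biotin-Ahx-Ub-VS (0.5 µM final) for 1 h. Labelled DUBs were NeutrAvidin-enriched, digested with LysC and trypsin, and run by diaPASEF LC-MS/MS. Spectronaut label-free quantities were global-median-normalised. Values are average log2 ratios fragment/DMSO by unpaired t-test, using proteins with ≥2 unique peptides.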

USP46 = USP46 (UniProt P62068)
USP46, sequence (P62068 whole entry): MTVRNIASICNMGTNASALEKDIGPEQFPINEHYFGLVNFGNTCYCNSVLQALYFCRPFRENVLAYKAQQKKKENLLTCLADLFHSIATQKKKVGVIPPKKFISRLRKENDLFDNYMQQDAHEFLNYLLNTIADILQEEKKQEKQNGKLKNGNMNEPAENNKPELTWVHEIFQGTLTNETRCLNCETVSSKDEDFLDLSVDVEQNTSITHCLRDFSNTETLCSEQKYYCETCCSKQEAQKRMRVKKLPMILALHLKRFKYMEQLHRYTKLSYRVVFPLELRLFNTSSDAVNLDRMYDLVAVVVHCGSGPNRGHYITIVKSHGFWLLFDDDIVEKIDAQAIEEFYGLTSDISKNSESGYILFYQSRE
Method in brief: as §1

USP47 = molecular target: T2, USP47 (UniProt Q96K76)
T2 sequence (whole entry): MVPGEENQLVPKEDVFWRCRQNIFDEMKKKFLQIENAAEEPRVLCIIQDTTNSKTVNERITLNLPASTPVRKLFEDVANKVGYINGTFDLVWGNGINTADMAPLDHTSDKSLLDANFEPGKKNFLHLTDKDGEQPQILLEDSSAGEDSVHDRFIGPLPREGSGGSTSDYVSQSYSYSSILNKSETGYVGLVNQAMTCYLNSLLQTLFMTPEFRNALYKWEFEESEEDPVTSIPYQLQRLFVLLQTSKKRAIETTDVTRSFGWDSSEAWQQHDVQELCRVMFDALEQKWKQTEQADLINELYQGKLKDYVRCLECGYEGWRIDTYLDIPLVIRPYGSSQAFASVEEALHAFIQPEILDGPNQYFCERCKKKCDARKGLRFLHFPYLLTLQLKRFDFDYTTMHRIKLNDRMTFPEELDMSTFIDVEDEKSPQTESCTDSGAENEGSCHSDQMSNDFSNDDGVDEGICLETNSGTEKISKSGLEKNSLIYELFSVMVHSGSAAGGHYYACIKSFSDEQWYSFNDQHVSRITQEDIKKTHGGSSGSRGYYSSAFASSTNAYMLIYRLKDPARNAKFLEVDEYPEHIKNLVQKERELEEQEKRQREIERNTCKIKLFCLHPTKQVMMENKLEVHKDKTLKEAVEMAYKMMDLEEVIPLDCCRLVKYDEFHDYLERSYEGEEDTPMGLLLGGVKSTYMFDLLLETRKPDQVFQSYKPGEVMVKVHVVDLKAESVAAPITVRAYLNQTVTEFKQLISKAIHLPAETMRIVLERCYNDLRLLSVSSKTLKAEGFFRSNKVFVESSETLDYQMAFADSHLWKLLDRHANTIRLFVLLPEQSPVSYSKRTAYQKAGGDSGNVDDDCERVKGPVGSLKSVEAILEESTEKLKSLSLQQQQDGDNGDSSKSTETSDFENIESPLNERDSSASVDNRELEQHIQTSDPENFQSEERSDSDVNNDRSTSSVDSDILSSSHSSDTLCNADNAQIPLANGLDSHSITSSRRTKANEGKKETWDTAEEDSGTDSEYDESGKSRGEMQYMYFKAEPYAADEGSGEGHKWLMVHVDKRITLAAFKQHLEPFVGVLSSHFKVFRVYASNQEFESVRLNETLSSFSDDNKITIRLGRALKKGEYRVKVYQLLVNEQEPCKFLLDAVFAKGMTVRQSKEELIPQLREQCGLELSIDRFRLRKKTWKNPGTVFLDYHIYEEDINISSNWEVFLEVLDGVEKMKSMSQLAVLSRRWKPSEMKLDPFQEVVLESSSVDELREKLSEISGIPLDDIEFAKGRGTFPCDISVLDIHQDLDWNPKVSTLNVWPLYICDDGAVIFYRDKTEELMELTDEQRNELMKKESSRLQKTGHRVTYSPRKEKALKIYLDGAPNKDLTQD
Method in brief: as §1

USP48 = molecular target: T3, USP48 (UniProt Q86UV5)
T3 sequence (whole entry): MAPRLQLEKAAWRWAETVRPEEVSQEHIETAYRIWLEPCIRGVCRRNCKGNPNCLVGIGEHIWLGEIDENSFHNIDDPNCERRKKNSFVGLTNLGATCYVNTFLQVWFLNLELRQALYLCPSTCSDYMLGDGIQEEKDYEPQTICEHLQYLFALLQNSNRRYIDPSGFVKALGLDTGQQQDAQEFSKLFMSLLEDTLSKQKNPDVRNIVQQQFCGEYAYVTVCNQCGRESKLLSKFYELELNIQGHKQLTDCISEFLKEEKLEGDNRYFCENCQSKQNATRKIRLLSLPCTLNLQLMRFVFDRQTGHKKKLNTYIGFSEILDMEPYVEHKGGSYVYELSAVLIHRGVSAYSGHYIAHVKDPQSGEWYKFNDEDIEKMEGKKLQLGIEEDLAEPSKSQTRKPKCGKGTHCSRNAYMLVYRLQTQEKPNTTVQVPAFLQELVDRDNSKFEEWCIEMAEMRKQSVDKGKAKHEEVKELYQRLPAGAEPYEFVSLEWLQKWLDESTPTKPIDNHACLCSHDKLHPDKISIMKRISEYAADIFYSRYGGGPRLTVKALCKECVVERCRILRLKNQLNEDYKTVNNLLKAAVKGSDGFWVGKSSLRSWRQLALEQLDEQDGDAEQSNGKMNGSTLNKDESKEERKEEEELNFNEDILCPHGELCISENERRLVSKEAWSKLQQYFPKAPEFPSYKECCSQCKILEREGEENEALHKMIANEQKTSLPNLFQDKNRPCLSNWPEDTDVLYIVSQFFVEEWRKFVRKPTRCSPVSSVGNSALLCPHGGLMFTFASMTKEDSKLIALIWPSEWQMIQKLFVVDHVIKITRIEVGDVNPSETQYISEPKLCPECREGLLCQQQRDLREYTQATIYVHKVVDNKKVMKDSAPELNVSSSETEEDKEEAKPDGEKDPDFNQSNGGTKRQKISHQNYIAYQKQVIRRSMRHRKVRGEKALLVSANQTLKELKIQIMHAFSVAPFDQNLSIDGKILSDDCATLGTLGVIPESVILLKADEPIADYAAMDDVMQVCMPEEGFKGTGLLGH
Method in brief: as §1

USP5 = molecular target: T4, USP5 (UniProt P45974)
T4 sequence (whole entry): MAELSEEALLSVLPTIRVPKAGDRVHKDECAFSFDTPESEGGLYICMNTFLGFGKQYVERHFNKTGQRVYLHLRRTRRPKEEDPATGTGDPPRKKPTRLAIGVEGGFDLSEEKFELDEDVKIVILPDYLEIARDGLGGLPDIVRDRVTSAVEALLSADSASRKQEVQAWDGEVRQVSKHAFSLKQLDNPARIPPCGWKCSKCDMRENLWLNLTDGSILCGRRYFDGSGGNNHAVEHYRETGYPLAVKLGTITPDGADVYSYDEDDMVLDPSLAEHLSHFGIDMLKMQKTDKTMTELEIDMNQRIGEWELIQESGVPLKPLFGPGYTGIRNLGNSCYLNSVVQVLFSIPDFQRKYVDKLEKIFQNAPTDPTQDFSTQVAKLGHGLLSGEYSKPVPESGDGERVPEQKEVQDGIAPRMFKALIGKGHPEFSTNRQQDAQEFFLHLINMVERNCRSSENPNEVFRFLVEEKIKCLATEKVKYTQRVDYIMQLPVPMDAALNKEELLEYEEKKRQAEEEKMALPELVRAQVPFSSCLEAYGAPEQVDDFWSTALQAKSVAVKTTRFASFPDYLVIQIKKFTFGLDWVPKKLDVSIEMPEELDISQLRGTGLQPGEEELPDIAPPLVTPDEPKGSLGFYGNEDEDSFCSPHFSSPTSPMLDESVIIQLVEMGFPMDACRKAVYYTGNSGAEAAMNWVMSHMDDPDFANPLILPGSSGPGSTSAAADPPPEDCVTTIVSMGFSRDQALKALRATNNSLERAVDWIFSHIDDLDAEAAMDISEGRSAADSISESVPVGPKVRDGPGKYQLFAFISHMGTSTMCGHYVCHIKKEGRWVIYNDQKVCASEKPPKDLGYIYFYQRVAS
Method in brief: as §1

USP54 = USP54 (UniProt Q70EL1)
USP54, sequence (Q70EL1 whole entry): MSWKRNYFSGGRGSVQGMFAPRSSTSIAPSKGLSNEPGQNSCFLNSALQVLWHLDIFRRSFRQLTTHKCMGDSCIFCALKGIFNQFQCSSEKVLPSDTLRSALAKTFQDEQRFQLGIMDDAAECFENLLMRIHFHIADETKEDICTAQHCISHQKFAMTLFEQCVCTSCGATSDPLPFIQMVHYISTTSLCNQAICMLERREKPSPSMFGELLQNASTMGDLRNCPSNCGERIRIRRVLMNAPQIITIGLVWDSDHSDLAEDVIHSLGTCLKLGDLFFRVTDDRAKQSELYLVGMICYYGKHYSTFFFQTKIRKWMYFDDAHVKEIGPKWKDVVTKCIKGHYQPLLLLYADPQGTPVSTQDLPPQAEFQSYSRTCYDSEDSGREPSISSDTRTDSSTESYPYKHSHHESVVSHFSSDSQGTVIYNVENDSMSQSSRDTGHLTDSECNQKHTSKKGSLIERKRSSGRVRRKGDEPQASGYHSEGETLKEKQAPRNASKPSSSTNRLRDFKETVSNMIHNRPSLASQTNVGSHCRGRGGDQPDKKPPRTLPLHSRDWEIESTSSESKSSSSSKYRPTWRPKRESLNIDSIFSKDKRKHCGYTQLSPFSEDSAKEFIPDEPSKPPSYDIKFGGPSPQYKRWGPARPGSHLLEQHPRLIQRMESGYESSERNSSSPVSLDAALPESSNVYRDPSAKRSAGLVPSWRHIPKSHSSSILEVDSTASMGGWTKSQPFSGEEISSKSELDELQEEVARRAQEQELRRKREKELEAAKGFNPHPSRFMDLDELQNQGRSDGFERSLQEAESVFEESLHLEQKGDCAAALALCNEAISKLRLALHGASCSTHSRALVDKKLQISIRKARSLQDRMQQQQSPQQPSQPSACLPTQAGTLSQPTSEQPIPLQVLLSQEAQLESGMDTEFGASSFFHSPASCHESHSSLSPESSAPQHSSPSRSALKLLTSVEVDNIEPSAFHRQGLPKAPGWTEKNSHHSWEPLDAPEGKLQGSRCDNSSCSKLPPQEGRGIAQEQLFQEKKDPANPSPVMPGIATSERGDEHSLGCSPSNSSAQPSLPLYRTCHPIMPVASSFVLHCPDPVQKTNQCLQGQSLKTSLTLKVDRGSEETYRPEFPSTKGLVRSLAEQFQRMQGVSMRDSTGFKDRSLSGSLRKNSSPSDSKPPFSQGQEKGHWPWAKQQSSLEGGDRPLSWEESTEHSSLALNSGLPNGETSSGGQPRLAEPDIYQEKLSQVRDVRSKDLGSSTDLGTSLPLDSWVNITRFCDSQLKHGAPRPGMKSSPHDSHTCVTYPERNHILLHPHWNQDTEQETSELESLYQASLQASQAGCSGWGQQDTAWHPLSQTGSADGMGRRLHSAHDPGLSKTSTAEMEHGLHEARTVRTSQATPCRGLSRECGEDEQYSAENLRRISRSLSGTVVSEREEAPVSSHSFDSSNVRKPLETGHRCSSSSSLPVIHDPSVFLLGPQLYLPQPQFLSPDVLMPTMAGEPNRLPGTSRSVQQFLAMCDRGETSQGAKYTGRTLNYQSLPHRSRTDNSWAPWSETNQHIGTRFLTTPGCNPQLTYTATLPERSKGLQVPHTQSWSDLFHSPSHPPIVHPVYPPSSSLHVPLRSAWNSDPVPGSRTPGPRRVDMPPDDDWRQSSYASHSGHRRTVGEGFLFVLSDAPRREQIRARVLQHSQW
Method in brief: as §1

USP7 = USP7 (UniProt Q93009)
USP7, sequence (Q93009 whole entry, looked up): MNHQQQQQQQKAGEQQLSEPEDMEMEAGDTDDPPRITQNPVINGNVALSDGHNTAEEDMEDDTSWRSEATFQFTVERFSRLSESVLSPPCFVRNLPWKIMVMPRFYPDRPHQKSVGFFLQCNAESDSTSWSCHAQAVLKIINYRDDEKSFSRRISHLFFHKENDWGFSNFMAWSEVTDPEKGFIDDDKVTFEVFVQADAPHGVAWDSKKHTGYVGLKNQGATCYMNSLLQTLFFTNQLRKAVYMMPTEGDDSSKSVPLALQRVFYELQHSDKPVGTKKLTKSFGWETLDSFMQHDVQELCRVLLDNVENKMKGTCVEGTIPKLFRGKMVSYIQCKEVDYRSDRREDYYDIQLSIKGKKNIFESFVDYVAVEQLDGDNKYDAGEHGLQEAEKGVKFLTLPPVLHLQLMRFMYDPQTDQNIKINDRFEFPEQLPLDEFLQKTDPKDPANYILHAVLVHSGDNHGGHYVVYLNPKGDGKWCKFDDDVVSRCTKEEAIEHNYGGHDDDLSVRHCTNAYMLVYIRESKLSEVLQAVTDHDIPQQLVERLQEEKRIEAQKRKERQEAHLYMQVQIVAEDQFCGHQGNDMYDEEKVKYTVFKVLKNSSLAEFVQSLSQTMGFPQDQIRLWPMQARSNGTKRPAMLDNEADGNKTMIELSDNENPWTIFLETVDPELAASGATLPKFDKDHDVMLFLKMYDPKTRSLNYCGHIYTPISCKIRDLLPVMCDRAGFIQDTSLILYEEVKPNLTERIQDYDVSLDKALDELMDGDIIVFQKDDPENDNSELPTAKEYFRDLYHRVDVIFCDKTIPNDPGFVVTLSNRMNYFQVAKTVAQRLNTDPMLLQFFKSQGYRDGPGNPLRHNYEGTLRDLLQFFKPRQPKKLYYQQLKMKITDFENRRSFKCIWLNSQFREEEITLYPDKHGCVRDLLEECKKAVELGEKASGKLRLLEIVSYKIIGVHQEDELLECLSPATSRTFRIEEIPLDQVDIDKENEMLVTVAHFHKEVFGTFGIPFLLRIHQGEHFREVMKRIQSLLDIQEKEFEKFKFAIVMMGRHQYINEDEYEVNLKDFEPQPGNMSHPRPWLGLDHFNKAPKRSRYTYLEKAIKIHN
Method in brief: as §1

USP8 = molecular target: T5, USP8 (UniProt P40818)
T5 sequence (whole entry): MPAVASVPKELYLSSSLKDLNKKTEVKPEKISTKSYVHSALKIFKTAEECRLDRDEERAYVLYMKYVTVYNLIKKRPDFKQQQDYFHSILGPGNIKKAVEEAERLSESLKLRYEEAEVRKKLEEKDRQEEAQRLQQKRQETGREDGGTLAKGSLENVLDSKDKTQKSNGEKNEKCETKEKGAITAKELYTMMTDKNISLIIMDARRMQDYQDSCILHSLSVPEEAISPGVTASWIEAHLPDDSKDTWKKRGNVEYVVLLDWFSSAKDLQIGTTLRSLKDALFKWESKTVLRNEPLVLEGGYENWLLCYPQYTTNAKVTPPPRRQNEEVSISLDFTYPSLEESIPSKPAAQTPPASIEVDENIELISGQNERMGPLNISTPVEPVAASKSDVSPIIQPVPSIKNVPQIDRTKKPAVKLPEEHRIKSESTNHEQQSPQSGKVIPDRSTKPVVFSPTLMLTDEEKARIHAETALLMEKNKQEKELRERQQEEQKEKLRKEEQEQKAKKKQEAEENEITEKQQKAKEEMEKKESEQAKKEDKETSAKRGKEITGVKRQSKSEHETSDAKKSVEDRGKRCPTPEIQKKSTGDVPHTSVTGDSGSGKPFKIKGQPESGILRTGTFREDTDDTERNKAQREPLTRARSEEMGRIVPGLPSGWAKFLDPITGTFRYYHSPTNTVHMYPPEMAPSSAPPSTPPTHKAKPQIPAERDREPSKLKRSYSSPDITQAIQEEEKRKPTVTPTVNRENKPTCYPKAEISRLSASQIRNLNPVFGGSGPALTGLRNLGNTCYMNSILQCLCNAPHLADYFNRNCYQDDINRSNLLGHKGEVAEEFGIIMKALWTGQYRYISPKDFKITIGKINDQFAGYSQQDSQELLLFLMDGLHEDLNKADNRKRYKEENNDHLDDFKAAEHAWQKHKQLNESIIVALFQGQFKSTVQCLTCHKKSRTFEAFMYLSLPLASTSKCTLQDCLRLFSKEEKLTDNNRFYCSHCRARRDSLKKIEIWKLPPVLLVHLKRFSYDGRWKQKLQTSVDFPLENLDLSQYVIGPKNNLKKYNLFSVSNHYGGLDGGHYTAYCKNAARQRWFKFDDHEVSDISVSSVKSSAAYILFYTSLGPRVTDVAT
Method in brief: as §1

Measured: log2 ratio of Biotin-Ahx-Ub-VS probe labelling

O=C(CCl)Nc1cccc(NC(=O)c2ccccc2)c1
inactive: USP42 0.808 | USP46 0.291 | USP47 -0.303 | USP48 -0.0133 | USP5 0.0977 | USP54 -0.543 | USP7 0.0734 | USP8 0.244
